In PubChem BioAssay (NCATS):
Results filed as inconclusive are left out. Active and inactive are the calls of the source. Unless noted, calls follow the shape of the dose curve; as a rule, active = well fitted curve in the direction sought with a large enough effect; inconclusive = small, poorly fitted or top-dose-only effect, or another doubt; inactive = no such curve, though single readings can be large; an effect the other way counts as inactive or inconclusive.

Legend:
[1] = Quantitative High-Throughput drug screen in 47 multiple myeloma cell lines against the NCATS MIPE library collection: PCM6_Riken cell viability assay (AID 1919870); also: nearly all actives have a fitted effect of over 30% in size
Outline: (§1)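 500 cells/well; MIPE 4.0 drugs pin-transferred; 48 h, 37C, 5% CO2. CellTiter-Glo, 5 min RT, luminescence. Controls: DMSO 100%, media 0%.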

[2] = Quantitative High-Throughput drug screen in 47 multiple myeloma cell lines against the NCATS MIPE library collection: KMS28BM_JCRB cell viability assay (AID 1919874); also: nearly all actives have a fitted effect of over 35% in size
Outline: as §1

[3] = qHTS drug screen for cell cycle checkpoint inhibitors in PARPi-resistant BRCA-mutant ovarian cancer cell lines. (AID 1963452; calls by dose curve); conditions: PEO1/OlaR viability, CellTiter-Glo luminescence, 96 h; for Z-AUC: stronger effect = lower value
Outline: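 PEO1, PEO4 and PEO1/OlaR ovarian cancer cells, 600 per well, exposed 96 h at 37C to a dilution series. Viability read by CellTiter-Glo luminescence, normalized to DMSO and empty wells; activity summarized as Z-AUC.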

[4] = qHTS profiling for inhibitors of Plasmodium falciparum proliferation (AID 504749);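 as to activity, negative = inhibition: 0% = DMSO vehicle and full inhibition = artemisinin control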; as to all read-outs here: nearly all actives have a fitted effect of over 60% in size; conditions: P. falciparum in erythrocytes, SYBR Green DNA, 72 h; for activity, negative = inhibition: at 12.8 µM (top of the series)
Outline: (§2)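 SYBR Green fluorescence (ex 485 nm, em 535 nm) reports parasite DNA after 72 h compound exposure of infected red cells at 0.3% parasitemia, 2.5% hematocrit; signal normalized to 0.29 uM artemisinin and vehicle wells.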

[5] = Quantitative High-Throughput drug screen in 47 multiple myeloma cell lines against the NCATS MIPE library collection: RPMI8226_ATCC cell viability assay (AID 1919871); also: nearly all actives have a fitted effect of over 30% in size
Outline: as §1

[6] = Quantitative High-Throughput drug screen in 47 multiple myeloma cell lines against the NCATS MIPE library collection: KMS11_JCRBsus cell viability assay (AID 1919873); also: nearly all actives have a fitted effect of over 50% in size
Outline: as §1

[7] = qHTS for identification of novel therapeutic agents for treatment of microphthalmiaassociated transcription factor (MiT) renal cell carcinoma (RCC) (AID 1963991; calls by dose curve); conditions: CellTiter-Glo, 48 h; for z-score: stronger effect = lower value
Outline: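 Viability of three TFE3-fusion renal carcinoma lines measured by CellTiter-Glo after 48 h treatment with each of 1912 compounds at 11 concentrations. Responses scaled between DMSO (100%) and empty wells (0%) before curve fitting.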

[8] = Quantitative High-Throughput drug screen in 47 multiple myeloma cell lines against the NCATS MIPE library collection: OPM2_DSMZ cell viability assay (AID 1919872); also: nearly all actives have a fitted effect of over 30% in size
Outline: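 CellTiter-Glo luminescence (ATP) after 48 h compound exposure, 37C/5% CO2; 500 cells/well; MIPE 4.0 approved/investigational drugs pinned in; DMSO = 100%, media only = 0% viability.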

3D7 = assay: qHTS profiling for inhibitors of Plasmodium falciparum proliferation (AID 504749); also: nearly all actives have a fitted effect of over 60% in size;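 as to activity, negative = inhibition: 0% = DMSO vehicle and full inhibition = artemisinin control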; conditions: P. falciparum in erythrocytes, SYBR Green DNA, 72 h; series mostly up to 28.7 µM
Outline: as §2

[9] = measured here: PEO1 parental Z-AUC
[10] = TFE3-RCC UOK109 viability, measured here: UOK109 Z-AUC
[11] = TFE3-RCC viability, measured here: UOK124 Z-AUC
[12] = TFE3-RCC viability, measured here: UOK145 Z-AUC
Potency is read from the fitted curve at half-maximal effect.

For `Clc1ccc(COC(Cn2ccnc2)c2ccc(Cl)cc2Cl)c(Cl)c1` (centres undefined), the Potency [1] was 20.9 µM (active), the Potency [2] was 20.9 µM (active) and the Z-AUC [3] was -0.245 (inactive). The Z-AUC [3, 9] was 0.118, the Z-AUC ([3]; measured here: PEO4 Z-AUC) was -0.196 and the Potency ([4]; parasite line B) was 2.82 µM (active).

In the case of `COc1cc(N2CCN(C)CC2)ccc1Nc1nc(N)c(C(=O)c2c(Cl)cccc2Cl)s1`, the Potency [5] is reported as “inactive”.

In the case of `O=C1CCCC(=O)C1C(=O)c1ccc(C(F)(F)F)cc1[N+](=O)[O-]`, the Potency [1] is reported as “inactive”, the Potency [2] is reported as “inactive” and the Z-AUC [3] is reported as 0.835 (inactive). For the same compound, the Z-AUC [3, 9] was 1.44 and the Z-AUC ([3]; measured here: PEO4 Z-AUC) was 0.656.

In the case of `O=C(CCCN1CCN(c2ccc(F)cc2)CC1)NC1c2ccccc2CSc2ccccc21` (centres undefined), the Potency [1] is reported as 14.8 µM (active) and the Potency [2] is reported as 11.8 µM (active).

In the case of `COc1cc(Nc2nc3ccccc3nc2NS(=O)(=O)c2ccc(NC(=O)c3ccc(C)c(OC)c3)cc2)cc(OC)c1`, the Potency [1] is reported as 2.35 µM (active), the Potency [2] is reported as “inactive” and the Z-AUC [3] is reported as -0.848 (inactive). For the same compound, the Z-AUC [3, 9] was -0.462 and the Z-AUC ([3]; measured here: PEO4 Z-AUC) was -0.582.

With `FC(F)(F)c1ccc(C=Cc2nc(COc3ccc(CCCCn4ccnn4)cc3)co2)cc1` the Potency [1] was 0.0118 µM (active), the Potency [6] was 0.0235 µM (active) and the Potency ([7]; TFE3-RCC UOK109 viability, active = Z-AUC below -0.8 in all three lines) was 2.96 nM (active). For the same compound, the z-score [7, 10] was -2.19, the z-score [7, 11] was -1.14 and the z-score [7, 12] was -1.58.

For `O=C(O)C1=CC(O)C(O)[C@H](O)C1` (some centres undefined), the Potency [5] was “inactive”, the Potency [8] was “inactive” and the Potency [6] was “inactive”. The Potency [2] was “inactive”, the Z-AUC [3] was 1.17 (inactive) and the Z-AUC [3, 9] was 1.52. The Z-AUC ([3]; measured here: PEO4 Z-AUC) was 1.23.

In the case of `Cc1cccc(Nc2nc(N[C@@H]3CCCC[C@H]3N)ncc2C(N)=O)c1`, the Potency [1] is reported as 7.43 µM (active), the Z-AUC [3] is reported as -0.597 (inactive) and the Z-AUC [3, 9] is reported as -0.615. The Z-AUC ([3]; measured here: PEO4 Z-AUC) was -0.03.

With `O=C(Nc1ccccc1)Nc1ccc(-c2ccc(C(=O)[C@H]3CCC[C@H]3C(=O)O)cc2)cc1` the Potency [5] was “inactive”, the Potency [8] was “inactive” and the Potency [6] was “inactive”. For the same compound, the Potency [2] was “inactive”.

In the case of `CCn1c(-c2nonc2N)nc2cncc(CNC3CCNCC3)c21`, the Potency [1] is reported as 4.18 µM (active), the Potency [2] is reported as 20.9 µM (active) and the Z-AUC [3] is reported as -0.284 (inactive). For the same compound, the Z-AUC [3, 9] was 0.212 and the Z-AUC ([3]; measured here: PEO4 Z-AUC) was 0.661.

With `C=C1c2cccc(O)c2C(O)=C2C(=O)[C@@]3(O)C(O)=C(C(N)=O)C(=O)[C@@H](N(C)C)[C@@H]3[C@@H](O)[C@H]12` the Potency [1] was 16.6 µM (active), the Potency [6] was “inactive” and the Z-AUC [3] was -0.114 (inactive). The Z-AUC [3, 9] was -0.453, the Z-AUC ([3]; measured here: PEO4 Z-AUC) was -0.502 and the z-score [7, 10] was 1.5. The z-score [7, 11] was 0.336, the z-score [7, 12] was 0.104 and the activity, negative = inhibition ([4]; parasite line A) was -22.9% (inactive). The activity, negative = inhibition ([4]; parasite line B) was -19.4% (inactive) and the Potency (3D7) was “inactive”.

In the case of `CC1C(=O)OC2C(O)C34C5CC(C(C)(C)C)C36C(OC(=O)C6O)OC4(C(=O)O5)C12O` (centres undefined), the Potency [5] is reported as “inactive”, the Potency [8] is reported as “inactive” and the Potency [6] is reported as “inactive”. The Potency [2] was “inactive”.

In the case of `C=C1[C@H](n2cnc3c(=O)[nH]c(N)nc32)C[C@H](O)[C@H]1CO`, the Potency [5] is reported as “inactive” and the Potency [8] is reported as “inactive”.

In the case of `CO[C@H]1/C=C\O[C@@]2(C)Oc3c(C)c(O)c4c(O)c(c5c(nc6cc(C)ccn65)c4c3C2=O)NC(=O)C(C)=CC=C[C@H](C)[C@H](O)[C@@H](C)[C@@H](O)[C@@H](C)[C@H](OC(C)=O)[C@H]1C`, the Potency [5] is reported as 20.9 µM (active), the Potency [8] is reported as “inactive” and the Potency [6] is reported as “inactive”. For the same compound, the Potency [2] was “inactive”, the z-score [7, 10] was 0.788 and the z-score [7, 11] was 1.17. For the same compound, the z-score [7, 12] was 0.817.

For `C[C@@H]1CC=CC=CC=CC=C[C@@H](O[C@@H]2O[C@H](C)[C@@H](O)[C@H](N)[C@H]2O)C[C@@H]2O[C@](O)(C[C@@H](O)C[C@@H]3O[C@@H]3C=CC(=O)O1)C[C@H](O)[C@@H]2C(=O)O`, the Potency [1] was 16.6 µM (active) and the Potency [2] was 20.9 µM (active).

In the case of `OC[C@H]1O[C@@H](O[C@H]2[C@@H](O)[C@@](O)(CO)O[C@@H]2CO)[C@H](O)[C@@H](O)[C@@H]1O`, the Potency [5] is reported as “inactive”, the Potency [8] is reported as “inactive” and the Potency [6] is reported as “inactive”.

In the case of `CCCCOCCOc1nc(-c2ccc(C(=O)O)c(F)c2)sc1C`, the Potency [5] is reported as 10.5 µM (active), the Potency [8] is reported as “inactive” and the Potency [6] is reported as “inactive”. The Potency [2] was “inactive”, the Z-AUC [3] was 1.12 (inactive) and the Z-AUC [3, 9] was 0.866. For the same compound, the Z-AUC ([3]; measured here: PEO4 Z-AUC) was 0.696, the z-score [7, 10] was 1.12 and the z-score [7, 11] was 0.152. The z-score [7, 12] was 0.316.

In the case of `O=C(Nc1cccc(C(F)(F)F)c1)Nc1cc(S(=O)(=O)NC2CC2)ccc1-c1ccsc1`, the Potency [5] is reported as 13.2 µM (active), the Potency [8] is reported as 3.72 µM (active) and the Potency [6] is reported as 16.6 µM (active). The Potency [2] was 20.9 µM (active), the Z-AUC [3] was -0.117 (inactive) and the Z-AUC [3, 9] was -0.289. For the same compound, the Z-AUC ([3]; measured here: PEO4 Z-AUC) was -0.479.

In the case of `Cc1ccccc1C(=O)c1ccc(Nc2ccc(Br)cc2N)cc1Cl`, the Potency [5] is reported as 11.8 µM (active), the Potency [8] is reported as 23.5 µM (active) and the Potency [6] is reported as 18.7 µM (active).

With `c1cc(OCCN2CCCCC2)cc(-c2n[nH]c3ccc(-c4ncn[nH]4)cc23)c1` the Potency [1] was 16.6 µM (active), the Z-AUC [3] was -0.663 (inactive) and the Z-AUC [3, 9] was -0.209. It also gave a Z-AUC ([3]; measured here: PEO4 Z-AUC) of -0.626.

For `CCNC(=O)c1noc(-c2cc(C(C)C)c(O)cc2O)c1-c1ccc(CN2CCOCC2)cc1`, the Potency [1] was 0.0526 µM (active), the Potency [2] was 0.0332 µM (active) and the Potency [3] was 24.5 nM (active). It also gave a Z-AUC [3, 9] of -1.81 and a Z-AUC ([3]; measured here: PEO4 Z-AUC) of -1.08.

In the case of `CN(C)S(=O)(=O)c1ccc2c(c1)C(=Cc1cc3c([nH]1)CCCC3)C(=O)N2`, the Potency [5] is reported as 7.43 µM (active).

With `Cc1csc(-c2nnc(Nc3ccc(Oc4ncccc4-c4ccnc(N)n4)cc3)c3ccccc23)c1` the Potency [1] was 20.9 µM (active), the Z-AUC [3] was -0.397 (inactive) and the Z-AUC [3, 9] was -0.785. It also gave a Z-AUC ([3]; measured here: PEO4 Z-AUC) of -1.53.

With `COc1cc(CNC(=O)CCCCC=CC(C)C)ccc1O` the Potency [1] was “inactive”, the Potency [6] was “inactive” and the Potency [2] was “inactive”. For the same compound, the z-score [7, 10] was 0.273, the z-score [7, 11] was 0.406 and the z-score [7, 12] was 0.0429.

With `COc1cc2c(cc1OC)[C@@H]1Cc3ccc(OC)c(OC)c3CN1CC2` the Potency [5] was 18.7 µM (active), the Potency [8] was 13.2 µM (active) and the Potency [6] was 7.43 µM (active). For the same compound, the Potency [2] was 8.33 µM (active), the z-score [7, 10] was 0.652 and the z-score [7, 11] was 0.474. The z-score [7, 12] was 0.612.

In the case of `c1ccc(CNc2nc(N3CCOc4ccccc43)nc3c2CCCC3)cc1`, the Potency [1] is reported as “inactive”, the Potency [2] is reported as “inactive” and the Z-AUC [3] is reported as 0.483 (inactive). The Z-AUC [3, 9] was 0.277, the Z-AUC ([3]; measured here: PEO4 Z-AUC) was 1.17 and the z-score [7, 10] was 0.901. The z-score [7, 11] was 0.197 and the z-score [7, 12] was 0.631.
